In PubChem BioAssay (NCI):
The panel holds about 83,000 compounds, 20% with a hit somewhere; the sample as a whole holds those more often.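 Results are percent growth after 48 hours of single-concentration exposure. 100 means growth as in untreated cells, lower positive values show inhibition; negative values down to -100 show cell death.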 A number with no mark means an inactive call. Active and inactive are the calls of the source. How the source made its calls: active means growth percent below 10; inactive means the rest.

Assays:
Assay in all cases: NCI-60 one-dose screen, 48 h (100 = growth as untreated, 0 = no growth, -100 = all killed)
Conditions in all cases: 10 µM unless noted
[1] = test system: SK-MEL-2 melanoma
[2] = test system: EKVX NSCLC
[3] = test system: SN12C renal
[4] = test system: UO-31 renal
[5] = test system: TK-10 renal
[6] = test system: ACHN renal
[7] = test system: CAKI-1 renal
[8] = test system: A498 renal
[9] = test system: CCRF-CEM leukemia
[10] = test system: MOLT-4 leukemia

SMILES	growth [1]	growth [2]	growth [3]	growth [4]	growth [5]	growth [6]	growth [7]	growth [8]	growth [9]	growth [10]
CCOC(=O)c1c(N)c(C#N)cn1Cc1ccc(Cl)cc1Cl	94.2%	81.8%	81.2%	59.9%	69.8%	87.4%	62.4%	73.5%	84.6%	65.1%
CN(C)CCNc1ccc2ncc(C#Cc3cncc(C(=O)Nc4ccc(CN5CCN(C)CC5)c(C(F)(F)F)c4)c3)n2n1	0.656% (active)	7.33% (active)	-9.94% (active)	77.8%	26.6%	10.7%	3.13% (active)	87.7%	5.95% (active)	-9.54% (active)
Nn1c(=O)n(-c2cccc(C(F)(F)F)c2)c(=O)c2cc(-c3ccc(F)cc3F)ccc21	-21.5% (active)	3.55% (active)	1.86% (active)	5.45% (active)	7.05% (active)	0.86% (active)	-12.5% (active)	-20.6% (active)	13.3%	4.48% (active)
O=S(=O)(Oc1ccc(-c2cn3ccsc3n2)cc1)c1cccc(C(F)(F)F)c1	101%	94.3%	104%	93.1%	98.7%	98.4%	89.9%	86.8%	100%	97.6%
Cn1cc(-c2nc(N)nnc2-c2c[nH]c3ccc(Br)cc23)c2cc(F)ccc21	113%	78.5%	102%	58.8%	131%	78.5%	67.8%	98.9%	83.2%	69.4%
C(=N\Nc1nc(N/N=C/c2ccc3c(c2)OCO3)nc(N2CCCCC2)n1)/c1ccc2c(c1)OCO2	103%	93.7%	79.7%	74.4%	121%	94.9%	98.9%	51.7%	20.4%	56.3%
CN1CCN(CCCCCC(=O)Nc2nc(-c3cccc(NS(=O)(=O)c4cccc5c(N(C)C)cccc45)c3)cs2)CC1	102%	74.7%	70.6%	75.1%	119%	88.4%	74.3%	88.6%	59.8%	39.5%
CSc1ccc(/C(=N/N=C(N)N)c2ccc(Cl)cc2)cc1	-7.8% (active)	35.1%	7.12% (active)	10.1%	51.3%	15%	3.83% (active)	-21.6% (active)	16.1%	13.4%
O=C(/C=C/c1cccc(C(F)(F)F)c1)Nc1cccc(C(F)(F)F)c1	76.8%	50.1%	83.1%	47.7%	53.5%	70.1%	34.1%	54.3%	31.7%	35.8%
Brc1ccc(-c2cc(-c3ccc4c(c3)OCCO4)n[nH]2)s1	55.3%	48.4%	54.3%	44.5%	105%	47.9%	31.7%	40.3%	18.1%	19.3%
CCCN1C=C/C(=C\C(=O)n2ccc3ccccc32)c2ccccc21	105%	56.5%	84.1%	53%	105%	82.8%	60.1%	92.9%	73.3%	76.5%
O=C1[C@@H]2Cc3c([nH]c4ccccc34)[C@@H](c3ccc(Cl)cc3)N2C(=O)CN1C1CCN(Cc2c(F)cccc2F)CC1	67.6%	40.1%	38.5%	24.2%	52.5%	28%	24.6%	60%	19.8%	8.27% (active)
CCCc1[nH]c(-c2cc(N)ccc2Cl)c2c1C(=O)CCCC2	95.5%	90.3%	92.1%	78.3%	107%	107%	76.3%	108%	96.2%	88.6%
CC/C(=C(/c1ccc(Cl)cc1)c1ccc(OCCN)cc1)c1ccccc1	105%	102%	104%	78.2%	115%	96.1%	74.6%	92.9%	80.5%	84.1%
